# Where “and” joins values, the source holds several entries; their conditions need not be identical. Equal values may be shown once. Calls of active or inactive are those of the source.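 Rule for the calls, unless noted: active = compounds whose cell count with miR-34 switched on is under 0.7 times the count with it off; inactive = the rest.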
# Columns and labels:
# [1] = P. berghei load reduction in hepatocytes – cell-based, HepG2, luciferase luminescence, HepG2 viability, primary screen (AID 624349; in the data active = parasite load remaining mostly below about 12%, no sharp cut-off; inactive = mostly above about 10%;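 note: 100% = mean of DMSO negative control wells on the same plate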); settings: P. berghei liver stage in HepG2, luciferase luminescence, concentration not given here; parasite load remaining: stronger effect = lower value; viability: measured here: HepG2 viability without parasites
# [2] = target: 6-phosphogluconate dehydrogenase, decarboxylating (Homo sapiens) (UniProt P52209); assay: inhibition of human phosphogluconate dehydrogenase – biochemical, recombinant enzyme, NADPH absorbance, primary screen (AID 1159550;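 active = at least 20% inhibition of 6-phosphogluconate dehydrogenase activity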); settings: recombinant 6PGD, NADPH absorbance 341 nm; at 10 µM; stronger effect = higher value
# [3] = viability loss with induced miR-34 in A549 – imaging, A549 dox-inducible miR-34, nuclei and caspase counts, primary screen (AID 1347080); settings: A549 miR-34 inducible, Hoechst nuclei count, 48 h
# [4] = MELAS cybrid and Rieske KO viability enhancers – cell-based, MELAS cybrids, Rieske KO mouse fibroblasts, CellTiter-Glo, primary screen (AID 1508586;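 active = mean z-score across replicates of 1.96 or higher in either the MELAS or the Rieske mutant cell line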;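 note: z relative to plate mean and SD of compound and empty wells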); settings: low glucose
# [5] = target: NAD(+) hydrolase SARM1 (Homo sapiens) (UniProt Q6SZW1); assay: blocking NAD cleavage by SARM1 SAM-TIR – cell lysate, NAD-Glo luminescence (AID 1508614;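 active = compound whose remaining NAD level is above about 45 nM, limit read from the data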;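 note: higher remaining NAD means stronger inhibition of SARM1 NADase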); settings: SAM-TIR HEK293T lysate NADase, at 1 µM, stronger effect = higher value
# [6] = target: Mitogen-activated protein kinase 7 (Homo sapiens) (UniProt Q13164); assay: Gal4-ERK5 driven luciferase induction – cell-based, HTS, primary screen (AID 1508626;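 active = luciferase signal above three times the same-plate solvent-only control wells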;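 note: luciferase driven by Gal4-ERK5 fusion binding five Gal4 sites before minimal TATA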); settings: HeLa Gal4-ERK5 transactivation, 18 h, at 5 µM, stronger effect = higher value
# [7] = galactose survival enhancers in mitochondrial complex I cybrids – cell-based, galactose medium, ATP luminescence, primary screen (AID 1645843;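 active = z-score of at least 1.8 in each of two replicates, scored against plate mean and spread of sample wells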;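 note: positive z means more ATP and so rescue of galactose-driven cybrid death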); settings: complex I mutant cybrid cells, 72 h, stronger effect = higher value
# Mitogen-activated protein kinase 7 (Homo sapiens), sequence (Q13164 whole entry, looked up, the tested form may be a part): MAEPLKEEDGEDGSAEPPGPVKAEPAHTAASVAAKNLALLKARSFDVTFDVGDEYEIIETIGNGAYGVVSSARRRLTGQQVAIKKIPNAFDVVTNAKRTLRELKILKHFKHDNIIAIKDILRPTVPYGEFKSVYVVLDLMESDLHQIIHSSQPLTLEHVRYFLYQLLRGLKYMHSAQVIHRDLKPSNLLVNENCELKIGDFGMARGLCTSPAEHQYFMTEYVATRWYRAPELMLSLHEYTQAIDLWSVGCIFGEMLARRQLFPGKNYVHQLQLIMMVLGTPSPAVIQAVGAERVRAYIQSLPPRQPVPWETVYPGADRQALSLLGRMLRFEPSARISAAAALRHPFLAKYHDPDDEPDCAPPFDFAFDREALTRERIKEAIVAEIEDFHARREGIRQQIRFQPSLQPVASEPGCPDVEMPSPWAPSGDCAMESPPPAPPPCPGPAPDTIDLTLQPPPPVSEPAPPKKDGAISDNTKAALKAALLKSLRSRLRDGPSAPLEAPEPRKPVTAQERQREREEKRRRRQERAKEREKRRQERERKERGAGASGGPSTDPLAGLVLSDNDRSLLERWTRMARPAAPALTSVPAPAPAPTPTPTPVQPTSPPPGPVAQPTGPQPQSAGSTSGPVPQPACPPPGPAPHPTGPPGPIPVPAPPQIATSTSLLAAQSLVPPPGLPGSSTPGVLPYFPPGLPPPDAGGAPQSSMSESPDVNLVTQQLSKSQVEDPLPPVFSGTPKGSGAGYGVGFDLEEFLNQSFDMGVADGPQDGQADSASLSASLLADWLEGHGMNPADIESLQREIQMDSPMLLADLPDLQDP
# 6-phosphogluconate dehydrogenase, decarboxylating (Homo sapiens), sequence (P52209 whole entry, looked up): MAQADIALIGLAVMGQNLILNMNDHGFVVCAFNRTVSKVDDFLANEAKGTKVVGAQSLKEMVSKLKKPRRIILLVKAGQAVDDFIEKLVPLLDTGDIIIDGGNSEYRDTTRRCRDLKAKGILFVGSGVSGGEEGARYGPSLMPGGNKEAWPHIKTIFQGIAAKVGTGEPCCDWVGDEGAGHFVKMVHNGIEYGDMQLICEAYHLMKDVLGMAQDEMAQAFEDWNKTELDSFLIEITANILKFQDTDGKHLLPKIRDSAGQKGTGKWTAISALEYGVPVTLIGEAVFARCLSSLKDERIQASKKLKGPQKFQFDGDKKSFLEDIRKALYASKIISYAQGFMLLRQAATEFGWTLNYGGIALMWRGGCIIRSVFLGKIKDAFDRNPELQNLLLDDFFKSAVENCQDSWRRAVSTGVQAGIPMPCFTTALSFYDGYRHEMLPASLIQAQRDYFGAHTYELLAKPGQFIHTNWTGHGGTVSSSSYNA
# NAD(+) hydrolase SARM1 (Homo sapiens), sequence (Q6SZW1 whole entry, looked up, the tested form may be a part): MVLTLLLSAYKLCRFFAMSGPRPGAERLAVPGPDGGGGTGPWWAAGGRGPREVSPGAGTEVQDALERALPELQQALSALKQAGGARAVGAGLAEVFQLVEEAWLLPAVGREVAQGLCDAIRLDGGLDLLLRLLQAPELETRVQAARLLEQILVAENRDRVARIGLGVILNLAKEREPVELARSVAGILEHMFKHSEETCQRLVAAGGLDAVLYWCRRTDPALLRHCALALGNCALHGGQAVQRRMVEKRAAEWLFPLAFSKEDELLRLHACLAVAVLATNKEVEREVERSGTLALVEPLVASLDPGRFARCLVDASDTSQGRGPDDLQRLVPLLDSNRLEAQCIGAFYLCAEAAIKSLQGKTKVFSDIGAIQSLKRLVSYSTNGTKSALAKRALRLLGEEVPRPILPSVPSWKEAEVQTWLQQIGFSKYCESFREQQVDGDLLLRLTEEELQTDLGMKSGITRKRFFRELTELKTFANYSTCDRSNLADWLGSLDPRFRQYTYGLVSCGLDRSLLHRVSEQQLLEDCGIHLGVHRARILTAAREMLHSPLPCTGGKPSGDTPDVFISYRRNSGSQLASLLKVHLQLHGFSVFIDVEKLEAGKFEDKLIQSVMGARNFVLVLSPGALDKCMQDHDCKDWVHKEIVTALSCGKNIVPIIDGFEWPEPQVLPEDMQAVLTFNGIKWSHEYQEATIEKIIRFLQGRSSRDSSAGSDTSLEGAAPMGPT
structure (smiles),measurement,setting,value
CC(=O)O[C@H]1C(=O)[C@@]2(C)[C@H]([C@H](OC(=O)c3ccccc3)[C@]3(O)C[C@H](OC(=O)[C@H](O)[C@@H](NC(=O)c4ccccc4)c4ccccc4)C(C)=C1C3(C)C)[C@]1(OC(C)=O)CO[C@@H]1C[C@@H]2O,parasite load remaining,[1],52.9% (inactive) and 35% (inactive)
same,viability,[1],43.2% and 79%
same,inhibition,[2],17.9% (inactive)
same,fold change,"[3]; stronger effect = lower value, cell number ratio, induced over uninduced",0.873 (inactive) and 1.02 (inactive)
same,fold change,[3]; measured here: relative caspase fold change +Dox/-Dox,1.16 and 1.19
same,cell count,"[3]; measured here: total cells with miR-34 induction, stronger effect = lower value",1550 and 2180
same,cell count,[3]; measured here: total cells without miR-34 induction,1780 and 2140
same,z-score,"[4]; MELAS cybrid survival, CellTiter-Glo 48 h, stronger effect = higher value",-1.19 (inactive) and -2.08 (inactive)
same,z-score,"[4]; Rieske KO mouse fibroblast survival, CellTiter-Glo 72 h",0.25 and 0.578
same,remaining NAD,[5],10 nM (inactive)
same,luciferase signal,[6],36 AU (inactive)
same,z-score,[7],-0.295 (inactive)

# — PubChem BioAssay
